Data on ten compounds can be found in ChEMBL document CHEMBL3988442, “University of Dundee, Small-Polar-MMV Screening Library” (2021).

For some of these results: Entries with a potency or affinity are not part of this list.

Design in all cases: scale not given: direction of the effect not stated beside the values
Test [1] addresses Protein translocase subunit SecA (Escherichia coli (strain K12)) (UniProt P10408). As to the kind of experiment: Assay to Identify E. coli SecA ATPase Inhibitors. The test is classed as functional. Particulars: 30 µM.
Test [2] has as its target T1, Ubiquitin-activating enzyme e1, putative (Leishmania donovani (strain BPK282A1)) (UniProt E9BSI1).
T1 sequence (whole entry): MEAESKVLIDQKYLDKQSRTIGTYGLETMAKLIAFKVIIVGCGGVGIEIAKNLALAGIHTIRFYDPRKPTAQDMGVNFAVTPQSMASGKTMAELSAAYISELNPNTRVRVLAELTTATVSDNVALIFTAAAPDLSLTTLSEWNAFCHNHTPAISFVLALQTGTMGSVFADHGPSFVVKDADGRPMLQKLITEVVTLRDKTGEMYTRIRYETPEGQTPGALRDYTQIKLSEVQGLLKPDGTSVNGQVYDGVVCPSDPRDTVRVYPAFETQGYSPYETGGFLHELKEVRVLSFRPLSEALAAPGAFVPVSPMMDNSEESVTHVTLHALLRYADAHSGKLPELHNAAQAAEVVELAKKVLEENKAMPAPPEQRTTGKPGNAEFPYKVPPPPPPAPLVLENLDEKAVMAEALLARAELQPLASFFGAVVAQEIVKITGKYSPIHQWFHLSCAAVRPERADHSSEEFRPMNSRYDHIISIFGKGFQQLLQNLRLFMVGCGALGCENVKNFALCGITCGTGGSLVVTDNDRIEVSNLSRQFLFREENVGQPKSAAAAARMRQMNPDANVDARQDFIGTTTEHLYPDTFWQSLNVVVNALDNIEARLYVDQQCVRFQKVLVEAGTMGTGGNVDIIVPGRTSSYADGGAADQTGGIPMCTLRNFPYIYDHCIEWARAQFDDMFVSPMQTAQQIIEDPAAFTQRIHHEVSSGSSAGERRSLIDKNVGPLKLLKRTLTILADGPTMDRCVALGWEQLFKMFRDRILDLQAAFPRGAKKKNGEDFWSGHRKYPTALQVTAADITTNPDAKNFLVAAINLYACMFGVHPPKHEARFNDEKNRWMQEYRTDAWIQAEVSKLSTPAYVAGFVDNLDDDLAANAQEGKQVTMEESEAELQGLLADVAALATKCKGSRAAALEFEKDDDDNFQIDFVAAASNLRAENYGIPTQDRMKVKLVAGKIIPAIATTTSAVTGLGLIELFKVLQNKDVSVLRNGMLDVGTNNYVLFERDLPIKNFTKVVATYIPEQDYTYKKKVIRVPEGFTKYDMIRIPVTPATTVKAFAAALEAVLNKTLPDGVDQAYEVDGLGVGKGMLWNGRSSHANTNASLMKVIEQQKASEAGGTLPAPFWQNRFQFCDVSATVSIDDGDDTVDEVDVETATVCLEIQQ
As to the kind of experiment: Leishmania donovani Ubiquitin Activating Enzyme (LdE1). The test is classed as functional. The note with it: 30 µM.

Test [3] deals with Sialic acid-binding Ig-like lectin 9 (Homo sapiens) (UniProt Q9Y336). The experiment in a line: Hs-Siglec9 ALPHAscreen SOP 20170721. The note with it: 10 µM. (Bead proximity is the source of the signal in Alpha formats.)
Sequence of Sialic acid-binding Ig-like lectin 9 (Homo sapiens) (Q9Y336 whole entry): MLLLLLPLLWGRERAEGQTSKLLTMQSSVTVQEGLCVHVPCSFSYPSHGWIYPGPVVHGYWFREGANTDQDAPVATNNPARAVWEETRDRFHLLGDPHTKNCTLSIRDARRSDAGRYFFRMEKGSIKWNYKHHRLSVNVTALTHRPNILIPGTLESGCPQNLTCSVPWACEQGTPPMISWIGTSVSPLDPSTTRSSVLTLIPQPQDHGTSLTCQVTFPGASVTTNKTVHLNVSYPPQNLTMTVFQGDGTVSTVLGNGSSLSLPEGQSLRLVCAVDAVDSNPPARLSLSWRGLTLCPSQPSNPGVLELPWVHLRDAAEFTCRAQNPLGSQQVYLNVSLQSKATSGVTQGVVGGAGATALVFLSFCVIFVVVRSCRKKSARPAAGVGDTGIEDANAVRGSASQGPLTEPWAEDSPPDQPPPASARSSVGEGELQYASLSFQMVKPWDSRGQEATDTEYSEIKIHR
The next test deals with Trypanosoma cruzi. As to the kind of experiment: Trypanosoma cruzi phosphomannomutase and mannose-1-phosphate guanylyltransferase assay. The format is functional. Particulars: 10 µM.
In test [4] the target is T2, Arginase-2, mitochondrial (Homo sapiens) (UniProt P78540).
T2 sequence (whole entry): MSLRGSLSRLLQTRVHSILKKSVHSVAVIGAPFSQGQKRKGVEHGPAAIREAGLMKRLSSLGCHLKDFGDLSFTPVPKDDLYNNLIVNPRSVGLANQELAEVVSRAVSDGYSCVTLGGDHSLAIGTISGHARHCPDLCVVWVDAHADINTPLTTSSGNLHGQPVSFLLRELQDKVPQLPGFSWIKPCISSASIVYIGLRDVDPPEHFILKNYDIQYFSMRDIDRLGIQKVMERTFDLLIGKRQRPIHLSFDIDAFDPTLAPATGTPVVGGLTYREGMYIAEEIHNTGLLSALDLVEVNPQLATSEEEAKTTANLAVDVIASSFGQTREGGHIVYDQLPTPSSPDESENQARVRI
The experiment in a line: in vitro enzyme assay to detect the production of urea directly proportional to the activity of Arginase II. Further: in the data most compounds retested in dose-response had high values. The test is classed as functional. Particulars: 33.3 µM.

The target in test [5] is T3, Proteasome subunit beta (Trypanosoma cruzi) (UniProt O96673).
T3 sequence (whole entry): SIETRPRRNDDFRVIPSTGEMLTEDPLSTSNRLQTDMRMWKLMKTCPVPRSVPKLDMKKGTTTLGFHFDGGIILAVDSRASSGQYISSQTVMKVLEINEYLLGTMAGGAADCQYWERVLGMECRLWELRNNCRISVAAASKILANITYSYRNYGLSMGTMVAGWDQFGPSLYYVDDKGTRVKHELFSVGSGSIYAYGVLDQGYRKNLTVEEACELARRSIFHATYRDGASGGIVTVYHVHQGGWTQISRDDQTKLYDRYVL
The experiment in a line: Trypanosoma cruzi proteasome chymotrypsin-like activity (TcProtChymo) assay. Further: in the data most compounds retested in dose-response had high values. The test is classed as functional. The note with it: 9.37 µM.

For a further test, the species on record is Homo sapiens. As to the kind of experiment: To identify inhibition of the IFN signalling (Jak-Stat) pathway via expression of an eGFP reporter gene under the control of an IFN-stimulated response element (ISRE) containing MxA promoter. The note with it: 30 µM. The format is functional. Background: A reporter such as luciferase makes a cellular process visible.

The target in test [6] is T4, Tyrosyl-tRNA synthetase, putative (Trypanosoma cruzi (strain CL Brener)) (UniProt Q4DSP6).
T4 sequence (whole entry): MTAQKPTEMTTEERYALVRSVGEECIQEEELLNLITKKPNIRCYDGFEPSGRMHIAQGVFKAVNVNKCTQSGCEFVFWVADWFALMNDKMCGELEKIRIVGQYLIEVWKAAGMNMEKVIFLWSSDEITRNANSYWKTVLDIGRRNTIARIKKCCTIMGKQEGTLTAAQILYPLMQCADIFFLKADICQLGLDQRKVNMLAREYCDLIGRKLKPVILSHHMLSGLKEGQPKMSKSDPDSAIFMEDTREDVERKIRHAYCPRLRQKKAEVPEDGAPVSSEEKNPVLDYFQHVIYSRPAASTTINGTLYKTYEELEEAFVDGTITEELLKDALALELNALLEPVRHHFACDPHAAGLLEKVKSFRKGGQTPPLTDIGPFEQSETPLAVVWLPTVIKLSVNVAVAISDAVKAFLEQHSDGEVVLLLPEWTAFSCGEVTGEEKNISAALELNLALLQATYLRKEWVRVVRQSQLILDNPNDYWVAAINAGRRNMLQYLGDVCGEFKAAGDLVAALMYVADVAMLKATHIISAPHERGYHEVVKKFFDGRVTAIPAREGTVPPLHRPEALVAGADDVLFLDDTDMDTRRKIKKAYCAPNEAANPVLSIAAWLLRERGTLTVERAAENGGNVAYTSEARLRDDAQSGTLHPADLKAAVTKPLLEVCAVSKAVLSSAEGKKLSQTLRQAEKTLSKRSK
The experiment in a line: Trypanosoma cruzi tyrosyl tRNA synthetase (TcYRS) _High Tyrosine SOP. Further: in the data most compounds retested in dose-response had high values. Particulars: 30 µM. The format is functional.

For test [7], the target named is T4, Tyrosyl-tRNA synthetase, putative (Trypanosoma cruzi (strain CL Brener)). As to the kind of experiment: Trypanosoma cruzi tyrosyl tRNA synthetase (TcYRS) SOP. Particulars: 30 µM. The format is functional.
The target in test [8] is Chromo domain-containing protein 1 (Saccharomyces cerevisiae (strain ATCC 204508 / S288c) (Baker's yeast)) (UniProt P32657). As to the kind of experiment: ScCHD-1 Enzyme Inhibition Assay. Further: in the data most compounds retested in dose-response had high values. The note with it: 30 µM. The format is functional.
Sequence of Chromo domain-containing protein 1 (Saccharomyces cerevisiae (strain ATCC 204508 / S288c) (Baker's yeast)) (P32657 whole entry, the tested form may be a part): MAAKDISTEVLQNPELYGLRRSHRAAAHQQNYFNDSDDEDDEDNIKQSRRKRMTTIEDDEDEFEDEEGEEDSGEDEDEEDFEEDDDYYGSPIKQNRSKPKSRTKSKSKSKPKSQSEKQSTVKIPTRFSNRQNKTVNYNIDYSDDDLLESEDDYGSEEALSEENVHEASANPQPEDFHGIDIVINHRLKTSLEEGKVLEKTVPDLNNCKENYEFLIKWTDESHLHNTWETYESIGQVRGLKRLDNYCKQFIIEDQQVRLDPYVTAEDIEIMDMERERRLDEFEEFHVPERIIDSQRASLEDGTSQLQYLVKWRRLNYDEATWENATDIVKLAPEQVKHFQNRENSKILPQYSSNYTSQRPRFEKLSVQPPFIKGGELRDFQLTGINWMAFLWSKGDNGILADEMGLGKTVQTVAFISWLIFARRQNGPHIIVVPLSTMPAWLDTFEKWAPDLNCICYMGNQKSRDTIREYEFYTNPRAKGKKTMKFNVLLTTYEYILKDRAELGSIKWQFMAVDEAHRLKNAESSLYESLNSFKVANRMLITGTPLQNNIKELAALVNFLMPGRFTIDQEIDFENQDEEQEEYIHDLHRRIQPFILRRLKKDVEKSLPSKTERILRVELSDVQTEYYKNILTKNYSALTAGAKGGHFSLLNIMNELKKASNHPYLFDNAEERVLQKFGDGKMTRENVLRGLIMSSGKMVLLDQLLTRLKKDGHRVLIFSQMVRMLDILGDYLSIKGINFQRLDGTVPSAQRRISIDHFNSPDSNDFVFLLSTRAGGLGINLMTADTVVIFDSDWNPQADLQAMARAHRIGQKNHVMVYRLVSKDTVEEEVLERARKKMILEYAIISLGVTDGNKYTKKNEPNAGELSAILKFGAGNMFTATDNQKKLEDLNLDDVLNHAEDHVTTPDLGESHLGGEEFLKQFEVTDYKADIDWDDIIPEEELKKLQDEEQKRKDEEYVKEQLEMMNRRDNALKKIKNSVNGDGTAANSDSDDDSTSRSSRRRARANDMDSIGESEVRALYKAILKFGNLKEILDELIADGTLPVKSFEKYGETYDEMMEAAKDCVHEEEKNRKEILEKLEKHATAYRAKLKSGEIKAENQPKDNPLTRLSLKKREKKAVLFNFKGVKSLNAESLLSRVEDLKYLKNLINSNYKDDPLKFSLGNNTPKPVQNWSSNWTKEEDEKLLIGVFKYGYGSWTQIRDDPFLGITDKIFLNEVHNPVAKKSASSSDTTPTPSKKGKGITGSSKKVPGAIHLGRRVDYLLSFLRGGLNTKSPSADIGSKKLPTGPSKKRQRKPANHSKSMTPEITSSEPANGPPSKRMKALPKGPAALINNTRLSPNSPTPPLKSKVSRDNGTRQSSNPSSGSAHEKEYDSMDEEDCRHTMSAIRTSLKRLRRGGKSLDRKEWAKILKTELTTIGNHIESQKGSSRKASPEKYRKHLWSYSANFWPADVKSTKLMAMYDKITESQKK

Sequence of Protein translocase subunit SecA (Escherichia coli (strain K12)) (P10408 whole entry): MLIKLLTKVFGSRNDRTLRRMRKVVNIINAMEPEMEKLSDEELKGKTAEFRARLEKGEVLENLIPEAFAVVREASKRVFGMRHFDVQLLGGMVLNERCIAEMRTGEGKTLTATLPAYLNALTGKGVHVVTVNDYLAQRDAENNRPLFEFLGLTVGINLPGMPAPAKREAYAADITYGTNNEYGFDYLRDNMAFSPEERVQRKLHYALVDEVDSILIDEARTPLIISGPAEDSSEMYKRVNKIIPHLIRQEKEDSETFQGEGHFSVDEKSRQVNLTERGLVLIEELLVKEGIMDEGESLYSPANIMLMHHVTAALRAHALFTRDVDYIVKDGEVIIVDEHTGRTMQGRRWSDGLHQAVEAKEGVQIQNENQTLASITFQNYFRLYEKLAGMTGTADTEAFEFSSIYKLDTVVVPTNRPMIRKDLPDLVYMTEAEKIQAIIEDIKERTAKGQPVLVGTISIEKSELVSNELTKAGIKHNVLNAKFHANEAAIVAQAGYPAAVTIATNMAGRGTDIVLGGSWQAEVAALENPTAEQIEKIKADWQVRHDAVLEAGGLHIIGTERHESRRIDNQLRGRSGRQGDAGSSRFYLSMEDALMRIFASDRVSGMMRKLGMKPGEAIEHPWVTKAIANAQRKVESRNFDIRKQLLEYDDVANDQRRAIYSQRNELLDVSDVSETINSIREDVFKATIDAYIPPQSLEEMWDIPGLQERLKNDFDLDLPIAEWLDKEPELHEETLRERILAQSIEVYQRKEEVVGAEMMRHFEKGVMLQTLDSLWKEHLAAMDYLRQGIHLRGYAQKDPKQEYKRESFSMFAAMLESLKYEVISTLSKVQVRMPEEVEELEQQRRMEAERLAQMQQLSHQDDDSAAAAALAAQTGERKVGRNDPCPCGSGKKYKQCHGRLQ

As to `O=C1C(NCc2nnc3n2CCCC3)CCCN1c1cccc(F)c1` (stereo not given), the Percent Effect in test [1] is 0.699%; in test [2] it was 10.3%; in test [3], -12.3%; in the test on Trypanosoma cruzi, -1.6%; in [4], 6.56%; in [5], 16.8%. The Percent Effect in the test listed under Homo sapiens is 19.1%; in [6], 10.1%; in test [7], 13.2%; in [8] it was -2.66%.
For `Cc1cccc(C(=O)N2CCC(Cc3cnc4[nH]ccc4c3)CC2)n1`, the Percent Effect was -4.68% in test [1]; 12% in test [2]; -0.292% in test [3]; -3.35% with Trypanosoma cruzi; 4.42% in test [4]; 9.2% in test [5]. Moreover, the Percent Effect was 2.32% in the test filed under Homo sapiens, 3.17% in [6], 7.5% in test [7] and -24.1% in test [8].
Regarding `Cc1nc(COC[C@@H]2CCC[C@@]23CNCCO3)cs1`, the Percent Effect was -4.17% in [1]; 6.49% in test [2]; -6% in [3]; -4.19% with Trypanosoma cruzi; 4.05% in test [4]; 13% in test [5]. For the same compound, the Percent Effect in the test listed under Homo sapiens is 8.21%; in [6] it was 6.84%; in test [7] it was 2.56%; in [8], -5.3%.
As to `Cc1ccc(C(=O)N2CCC3(CC2)COC(COc2ccccn2)C3)o1` (stereo not given), the Percent Effect was -7% in test [1]; 19.5% in [2]; 6.32% in test [3]; 2.24% in the test on Trypanosoma cruzi; -2.83% in [4]; 7.33% in test [5]. Moreover, the Percent Effect in the test filed under Homo sapiens is -10.8%; in test [6] it was 5.79%; in [7], 12.8%; in [8] it was 18.6%.
Regarding `Cc1cccc(CN2C[C@@H]3COC[C@]3(CNC(=O)c3ccsc3)C2)n1`, the Percent Effect in test [1] was -7.55%; in [2], 9.09%; in test [3] it was -4.17%; in the test with Trypanosoma cruzi it was 1.27%; in test [4], -3.64%; in test [5] it was 22.3%. Besides, the Percent Effect in the test listed under Homo sapiens was -5.86%; in test [6] it was 7.89%; in test [7], 12.8%; in test [8] it was 108%.
As for `CC(=O)N1CCc2c(nc(-c3ccncc3)nc2N(C)CC(O)CO)C1` (stereo not given), the Percent Effect in [1] is -4.98%; in test [2], 2.7%; in [3], 3.26%; in the test on Trypanosoma cruzi, -2.62%; in [4], 5.94%; in [5], 3.94%. Moreover, the Percent Effect is 12.2% in the test filed under Homo sapiens, 5.85% in test [6], 14.6% in [7] and -4.24% in test [8].
Turning to `O=C(NCCn1nc2ccccn2c1=O)c1cccc2[nH]ncc12`, the Percent Effect is -1.51% in test [1]; 20.5% in test [2]; -7.98% in [3]; 6.29% with Trypanosoma cruzi; -3.69% in test [4]; 21.9% in test [5]. The Percent Effect in the test filed under Homo sapiens is 13.6%; in [6], 4.31%; in test [7] it was 22.9%; in test [8], -8.5%.
As to `Cn1cnc2c1CCN(CCCc1ccccc1)C2`, the Percent Effect in test [1] was -5.94%; in test [2] it was 2.67%; in [3], 4.07%; with Trypanosoma cruzi it was 5.62%; in test [4] it was -3.55%; in test [5] it was 4.16%. For the same compound, the Percent Effect in the test listed under Homo sapiens is 23.4%; in [6] it was 7.89%; in test [7], 12.8%; in [8] it was -10.6%.
With `CC(=O)N1CCc2c(nc(-c3ccccn3)nc2N(C)CC(O)CO)C1` (stereo not given), the Percent Effect in test [1] was -7.71%; in [2], 8.11%; in test [3] it was 3.94%; with Trypanosoma cruzi it was 2.62%; in test [4], 5.25%; in test [5], 3.94%. Moreover, the Percent Effect in the test filed under Homo sapiens was -12.5%; in test [6] it was 14.4%; in test [7], 21.9%; in test [8], -1.31%.
`c1csc(-c2nc(CNC3CCc4ncnn4C3)cs2)c1` (stereo not given): the Percent Effect in [1] is -3.1%; in test [2] it was 10.3%; in [3] it was 2.55%; in the test on Trypanosoma cruzi, 0.469%; in [4], 2.05%; in test [5], 7.93%. Besides, the Percent Effect in the test filed under Homo sapiens is 0.908%; in test [6], 6.22%; in test [7] it was 18.1%; in test [8] it was 1.57%.
